Experimental findings from PubChem BioAssay (Tox21) are described below.

Results filed as inconclusive are left out. Activity calls are given as the source filed them. Calls come from the whole dose curve.
% is set by controls: 0 for no effect and ±100 for the full control effect; potency is the fitted concentration of half-maximal effect.

The assay in a line: p53 small molecule agonists, cell-based qHTS assay with rat liver microsomes: qHTS cell viability counter screen (AID 1963580). Note: nearly all actives have a fitted effect of over 45% in size. To be noted: p53RE-bla HCT-116 + rat microsomes, ATP viability, 16 h; series mostly up to 66 µM; activity change, negative = cytotoxicity: at the top concentration. The text has this:
National Center for Advancing Translational Sciences [NCATS]
Division of Preclinical Innovation [DPI]
U.S. Environmental Protection Agency [EPA]
National Institutes of Environmental Health Sciences [NIEHS]
National Toxicology Program [NTP]
U.S. Food and Drug Administration [FDA]
p53, a tumor suppressor protein, is activated following cellular insult, including DNA damage and other cellular stresses. The activation of p53 regulates cell fate by inducing DNA repair, cell cycle arrest, apoptosis, or cellular senescence. The activation of p53, therefore, is a good indicator of DNA damage and other cellular stresses. The CellSensor p53RE-bla HCT-116 cell line contains a stably integrated beta-lactamase reporter gene under control of the p53 response elements. The activation of the reporter gene under culture conditions can be detected by fluorescence intensity. This cell line was used to screen the Tox21 10K compound library in the condition of presence of rat liver microsomes and to identify agonists that activate the p53 signaling pathway after in vitro metabolic activation (Ooka et al., Archive of Toxicology 96:1975-1987, 2022). The cytotoxicity of the Tox21 compound library against the p53 RE-bla HCT-116 cell line was tested in parallel by measuring the intra cellular ATP content in the same wells.
Tox21 Assay Protocol Summary:
The p53RE-bla cells were dispensed at 4,000cells/3ul/well in 1536-well black-clear bottom plates. After the assay plates were incubated at 37 C, 5% CO2 incubator for 5 hours, 23 nL of compounds dissolved in DMSO, positive controls or DMSO only was transferred to the assay plate. Following compound addition, 3 uL of rat liver microsomes (Molecular Toxicology, Boone, NC) at final concentration of 0.5 mg/mL and 1uL of B-Nicotinamide adenine dinucleotide 2'-phosphate (NADPH) at final concentration of 0.5 mg/mL were transferred to the assay plate. The plates were incubated at 37 C for 16 hours. 1 uL of LiveBLAzer detection mixture was added to each well and the plates were incubated at room temperature in the dark for 2 h. Fluorescence intensity at 460 and 530 nm emission and 405 nm excitation were measured by an Envision plate reader. For cell viability readout that measures cytotoxicity, 4 ul/well of CellTiter-Glo reagent was added into the assay plates using a Flying Reagent Dispenser. After 30 min incubation at room temperature, the luminescence intensity in the plates was measured using a ViewLux plate reader.
Regarding `CCc1cc2c(s1)-n1c(C)nnc1CN=C2c1ccccc1Cl`, the “activity change, negative = cytotoxicity” value is -4.08% [at 30.3 µM] (inactive).
As for `Cc1ccc2cc3c(ccc4ccccc43)c3c2c1CC3`, the “activity change, negative = cytotoxicity” value was -1.23% [at 30.3 µM] (inactive).
On the same count and under the same terms, for `COc1ccc(C=O)cc1O` the value was -1.14% (inactive).
On to `CN(C)C1CCCCC1`, for which the “activity change, negative = cytotoxicity” value was 0.426% (inactive).
On to `COCC(C)N(C(=O)CCl)c1c(C)csc1C` (stereo not given), for which the “activity change, negative = cytotoxicity” value is -4.91% (inactive).
Still for that read-out and setting: as for `CCC1(CC)C(=O)NC(=O)NC1=O`, the figure is -1.56% [at 30.3 µM] (inactive); as for `CC(=O)Nc1ccc2c(c1)Cc1ccccc1-2`, -0.0481% (inactive); as for `N#Cc1ccc(N(CC(N)=O)CC(F)(F)F)cc1C(F)(F)F`, -14.1% (inactive).
With `Clc1ccc(CCC(Cn2ccnc2)Sc2c(Cl)cccc2Cl)cc1` (stereo not given), the “activity change, negative = cytotoxicity” value was -9.27% [at 30.3 µM] (inactive).
On the same count and under the same terms, for `CC1(C)C(/C=C(\Cl)C(F)(F)F)C1C(=O)OC(C#N)c1cccc(Oc2ccccc2)c1` (stereo not given) the value was 4.41% (inactive); for `CCOc1cc(C(C)(C)C)ccc1C1COC(c2c(F)cccc2F)=N1` (stereo not given), -12.9% [at 30.3 µM] (inactive); for `O=[N+]([O-])c1cccc2cccc([N+](=O)[O-])c12`, -0.577% (inactive).
The same measure, in the same setting: as for `CCOP(=S)(OCC)Oc1ccc(S(C)=O)cc1` (stereo not given), the figure is 12.1% (inactive); as for `NC1=NC(=O)C(c2ccccc2)O1` (stereo not given), 0.123% [at 30.3 µM] (inactive); as for `CCCCCCC(=O)CCCCCC/C=C/C[C@@H](O)[C@H](O)[C@@](N)(CO)C(=O)O`, -0.611% [at 13.5 µM] (inactive).
On to `CCCOc1nn(C(=O)NS(=O)(=O)c2ccccc2C(=O)OC)c(=O)n1C`, for which the “activity change, negative = cytotoxicity” value is 0.657% (inactive).
Still for that read-out and setting: for `COP(=S)(OC)Oc1ccc([N+](=O)[O-])c(C)c1` the value was -4.53% (inactive).
On to `O=C(CCCN1CCC2(CC1)C(=O)NCN2c1ccccc1)c1ccc(F)cc1`, for which the “activity change, negative = cytotoxicity” value was 5.01% [at 30.3 µM] (inactive).
Take `Brc1ccccc1`: the “activity change, negative = cytotoxicity” value was -1.72% (inactive).
The same measure, in the same setting: for `CC[N+]1(C)CCCC(OC(=O)C(O)(c2ccccc2)c2ccccc2)C1` (stereo not given) the value was -10.4% [at 30.3 µM] (inactive).
Turning to `CCOCn1c(-c2ccc(Cl)cc2)c(C#N)c(Br)c1C(F)(F)F`, the Potency was 22.9 µM (active).
Turning to `c1cncc([C@@H]2CCCCN2)c1`, the “activity change, negative = cytotoxicity” value is -17.5% (inactive).
As for `Oc1cc(Cl)cc(Cl)c1`, the “activity change, negative = cytotoxicity” value is 0.358% (inactive).
On the same count and under the same terms, for `CCN(CC)C(=O)Cl` the value was 11.6% (inactive); for `N#CCCC(Br)(C#N)CBr` (stereo not given), -11.8% (inactive); for `CCN(CC)C(C)C(=O)c1ccccc1` (stereo not given), -1.95% [at 30.3 µM] (inactive).
Consider `CC(Cl)C(C)Cl` (stereo not given), for which the “activity change, negative = cytotoxicity” value was 1.3% (inactive).
As to `CC(=O)OC1(c2ccccc2)CCN(CCc2ccccc2)CC1`, the “activity change, negative = cytotoxicity” value was -4.31% (inactive).
The same measure, in the same setting: for `OCCBr` the value was 0.175% (inactive).
Regarding `CCCCC(CC)COP(=O)(Oc1ccccc1)Oc1ccccc1` (stereo not given), the “activity change, negative = cytotoxicity” value is -5.43% (inactive).
In the case of `CNC(=O)O/N=C(\C)C(C)S(C)(=O)=O` (stereo not given), the “activity change, negative = cytotoxicity” value is -11.6% [at 623 µM] (inactive).
As to `CSc1nc(N=[N+]=[N-])nc(NC(C)C)n1`, the “activity change, negative = cytotoxicity” value was 0.459% (inactive).
On the same count and under the same terms, as for `C#CC(O)(C=CCl)CC` (stereo not given), the figure is -10.9% [at 30.3 µM] (inactive); as for `CC[C@H]1C[C@H]2[C@@H]3CCC4=CC(=O)CC[C@@H]4[C@H]3CC[C@]2(C)[C@H]1O`, 2.98% [at 30.3 µM] (inactive); as for `Clc1cccc(SC2CCNCC2)n1`, 4.28% [at 30.3 µM] (inactive).
With `CNC(=O)Oc1cc(C)c(SC)c(C)c1`, the “activity change, negative = cytotoxicity” value is 7.67% (inactive).
Take `ClCc1ccc(Cl)cc1Cl`: the “activity change, negative = cytotoxicity” value was 5.61% (inactive).
Regarding `CC[C@H](C)[C@H]1O[C@]2(C=C[C@@H]1C)C[C@@H]1C[C@@H](C/C=C(\C)[C@@H](O[C@H]3C[C@H](OC)[C@@H](O[C@H]4C[C@H](OC)[C@@H](NC)[C@H](C)O4)[C@H](C)O3)[C@@H](C)/C=C/C=C3\CO[C@@H]4[C@H](O)C(C)=C[C@@H](C(=O)O1)[C@]34O)O2`, the Potency is 14.5 µM (active).
On to `Oc1c(Cl)cccc1Cl`, for which the “activity change, negative = cytotoxicity” value is 2.7% (inactive).
On the same count and under the same terms, as for `C[C@]12CC[C@H]3[C@@H](CCC4=CC(=O)CC[C@@H]43)[C@@H]1CC[C@@H]2OC(=O)CCc1ccccc1`, the figure is 1.04% [at 30.3 µM] (inactive).
